The results in this text go back to PubChem BioAssay.

Structures are written as SMILES. Inconclusive results are not listed. The source made the active and inactive calls. Unless noted, how the calls were made is not given here.

Experiment [1] in a line: compounds altering circadian rhythm period length – cell-based, LOPAC library, luminescence reporter (AID 2774).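 Further: values are relative to mean of DMSO wells on each plate.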 The following applies: circadian reporter cells, at 7 µM, actives lie on both sides.
For experiment [2], the system named is Hepatitis C virus NS3 helicase. Kind of experiment: blockers of NS3h binding to ssDNA – biochemical, fluorescence polarization, LOPAC1280 library, primary screen (AID 687035; in the data active means inhibition above about 37%). Particulars: Purified HCV NS3 helicase, Cy5-dT15 ssDNA binding fluorescence polarization; stronger effect = higher value; concentration not given here. A general note: Fluorescence polarisation rises when a labelled molecule tumbles more slowly, as on binding a larger partner.

A short description of experiment [3]: compounds altering Cy5-DNA-NS3h complex signal – biochemical, LOPAC1280, artefact control for HCV NS3 helicase inhibitor project (AID 687037). Particulars: Cy5-DNA-NS3h complex fluorescence interference counterscreen. (In general: The purpose of a counterscreen is to sort out artefacts and off-target activity.)
Experiment [4] can be described thus: viability loss in pontine glioma line – cell-based, SU-DIPG-XIII, MIPE5.0, CellTiter-Glo, qHTS, dose response (AID 1347064; cut-off not given, nearly all actives have AC50 up to about 23 µM;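 on AC50: cells exposed to compound for 48 hours before the viability read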). Particulars: CellTiter-Glo ATP luminescence.
The nature of experiment [5]: growth inhibition, single agent or in combination, cell-based, chromothripsis tumors, cisplatin or BGB combos (AID 1671449; in the data active means inhibition above about 80%;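 further: cells exposed for 96 hours; 0% = vehicle DMSO and 100% = killing by high DMSO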). The following applies: LFS_MB_P medulloblastoma cells.
Experiment [6] in a line: growth inhibition, single agent and combos, cell-based, chromothripsis tumors, cisplatin or BGB combos (AID 1671450; in the data active means inhibition above about 80%;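 further: cells exposed to compound for four days; 0% = vehicle DMSO and 100% = cell killing by high DMSO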). The following applies: HDN33 neuroblastoma cells, stronger effect = higher value.
The nature of experiment [7]: growth inhibition, single agents and combos, ICB984, cell-based, cisplatin or BGB combos, synergistic combos for chromothripsis tumors (AID 1671451).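 Further: cells exposed for 96 hours before readout; 0% = vehicle DMSO and 100% = killing by high DMSO.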 Particulars: ICB984 medulloblastoma cells, drug combinations, stronger effect = higher value.
Experiment [8] is described as follows: growth inhibition, single agents and combos, LFS_MB_1R, cell-based, cisplatin or BGB combos, synergistic combos for chromothripsis tumors (AID 1671452; in the data active means inhibition above about 80%;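 further: cells exposed for 96 hours before readout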). Particulars: LFS_MB_1R medulloblastoma cells, stronger effect = higher value.
Experiment [9] can be described thus: growth inhibition, single agents and combos, HTB85, cell-based, BGB or cisplatin IC20 combos, synergistic combos for chromothripsis tumors (AID 1671453; in the data active means inhibition above about 80%;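 further: cells exposed for 96 hours before readout; 0% = vehicle DMSO and 100% = high DMSO killing control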). The following applies: HTB85 osteosarcoma cells, drug combinations, stronger effect = higher value.
A short description of experiment [10]: growth inhibition, single agents and combos, CRL2098, cell-based, BGB or cisplatin IC20 combos, synergistic combos for chromothripsis tumors (AID 1671454; in the data active means inhibition above about 80%;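 further: cells exposed for 96 h before readout; 0% = vehicle DMSO and 100% = killing by high DMSO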). The following applies: CRL2098 osteosarcoma cells, drug combinations, stronger effect = higher value.
Experiment [11] in a line: growth inhibition, single agents and combos, HD-MB03, cell-based, BGB or cisplatin IC20 combos, synergistic combos for chromothripsis tumors (AID 1671455; in the data active means inhibition above about 83%;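 further: 0% = vehicle DMSO and 100% = high DMSO as cytotoxic control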). The following applies: HD-MB03 medulloblastoma cells, stronger effect = higher value.
The nature of experiment [12]: growth inhibition, single agents and combos, UWB1.289, cell-based, BGB or cisplatin combos, synergistic combos for chromothripsis tumors (AID 1671456; in the data active means inhibition above about 80%;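 further: cells exposed to compound for four days; 0% = vehicle DMSO and 100% = killing by high DMSO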). Particulars: UWB1.289 ovarian carcinoma cells, stronger effect = higher value.
The nature of experiment [13]: growth inhibition, MDA-MB-436, cell-based, BGB or cisplatin combos, synergistic combos for chromothripsis tumors (AID 1671458).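 Further: cells exposed for 96 hours; 0% = vehicle DMSO and 100% = killing by high DMSO.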 Particulars: MDA-MB-436 breast carcinoma growth inhibition, drug combinations, stronger effect = higher value.
The nature of experiment [14]: BT084 cell growth, single and combined drugs, ICGC_MB145, cisplatin and BGB IC40 combos (AID 1671461; in the data active means inhibition above about 80%;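 further: cells exposed to drugs for 96 hours; 0% = vehicle DMSO and 100% = high DMSO full killing control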). The following applies: BT084 medulloblastoma cells, drug combinations, stronger effect = higher value.
Experiment [15] can be described thus: RCMB18 cell growth, single agent and combined, cisplatin and BGB IC40 combos (AID 1671462; in the data active means inhibition above about 80%;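 further: cells exposed to compound for four days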). The following applies: RCMB18 medulloblastoma cells, stronger effect = higher value.
A short description of experiment [16]: CRL1545 cell growth, single agent and combined, cisplatin and BGB IC20 combos (AID 1671464; in the data active means inhibition above about 80%;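 further: cells exposed to compound for 96 hours before readout; 0% = vehicle DMSO and 100% = high DMSO killing control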). Particulars: CRL1545 osteosarcoma cells, stronger effect = higher value.
For experiment [17], the target named is NAD(+) hydrolase SARM1 (Homo sapiens) (UniProt Q6SZW1). Kind of experiment: blocking NAD cleavage by SARM1 SAM-TIR – cell lysate, NAD-Glo luminescence (AID 1508614;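 active means compound whose remaining NAD level is above about 45 nM, limit read from the data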). The following applies: SAM-TIR HEK293T lysate NADase, at 1 µM, stronger effect = higher value.
Chain of NAD(+) hydrolase SARM1 (Homo sapiens) (Q6SZW1 whole entry, looked up): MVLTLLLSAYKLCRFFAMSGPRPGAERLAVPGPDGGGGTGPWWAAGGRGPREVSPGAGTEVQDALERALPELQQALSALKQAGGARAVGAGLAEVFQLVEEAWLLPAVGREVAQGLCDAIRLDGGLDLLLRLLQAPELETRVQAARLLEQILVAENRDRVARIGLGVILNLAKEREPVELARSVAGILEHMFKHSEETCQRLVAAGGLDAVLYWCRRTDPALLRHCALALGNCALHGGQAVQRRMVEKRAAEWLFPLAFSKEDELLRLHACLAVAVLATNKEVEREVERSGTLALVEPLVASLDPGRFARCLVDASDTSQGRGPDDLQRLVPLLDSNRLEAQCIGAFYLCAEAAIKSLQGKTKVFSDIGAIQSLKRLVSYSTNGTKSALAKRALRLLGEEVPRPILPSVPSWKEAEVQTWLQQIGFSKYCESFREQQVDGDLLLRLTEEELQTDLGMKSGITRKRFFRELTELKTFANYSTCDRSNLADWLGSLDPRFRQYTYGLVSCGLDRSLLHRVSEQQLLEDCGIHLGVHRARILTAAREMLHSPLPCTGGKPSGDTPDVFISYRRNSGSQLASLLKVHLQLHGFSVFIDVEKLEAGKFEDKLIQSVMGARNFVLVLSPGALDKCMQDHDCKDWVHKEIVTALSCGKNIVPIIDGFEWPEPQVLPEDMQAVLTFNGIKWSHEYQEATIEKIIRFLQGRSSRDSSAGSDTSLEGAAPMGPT
Experiment [18] can be described thus: viability loss in pontine glioma line – cell-based, SU-DIPG-XIII, MIPE4.0, CellTiter-Glo, qHTS, dose response (AID 1347061; cut-off not given, nearly all actives have AC50 up to about 37 µM;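 further: cells exposed to compound for 48 hours before readout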). Particulars: CellTiter-Glo ATP luminescence. (In general: Cellular ATP, detected with luciferase, serves as a proxy for viable cell number.)
Experiment [19] can be described thus: compounds altering HSF1 focus formation in cells – imaging, Selleck Cancer Library (AID 1347162; in the data active means plate-normalised HSF1 focus index below about 0.46). Particulars: human cells, HSF1 nuclear foci imaging, at 10 µM; SSMD: measured here: HSF1 foci SSMD mean; cell count: measured here: cell number; plate-normalised HSF1 focus index: stronger effect = lower value.
The mark [20] stands for this setting: measured here: combination with BGB IC40, at 0.05 µM.
Setting [21] is: measured here: with BGB IC20 combination, at 0.5 µM.
Where [22] appears, read: measured here: with cisplatin IC20 combination, at 0.5 µM.
The mark [23] stands for this setting: measured here: combination with cisplatin, at 0.5 µM.

For the compound `CCOC(=O)Nc1ccc(NCc2ccc(F)cc2)nc1N`, the period change in experiment [1] was -0.33 h (inactive). Also, the inhibition (usually the relative decrease from the control value, in per cent) in [2] was -3% (inactive); in experiment [5] (at 0.5 µM, stronger effect = higher value) it was -13% (inactive); in experiment [5] (measured here: combination with BGB IC20, at 0.005 µM), -4.33%; in [5] (measured here: combination with BGB IC40, at 0.005 µM), 50.9%; in [5] (setting [20]) it was -18.8%; in experiment [5] (measured here: combination with cisplatin, at 0.5 µM, stronger effect = higher value) it was 4.96%. The inhibition in [5] (measured here: combination with cisplatin, at 5 µM, stronger effect = higher value) was -32.9%; in [6] (BGB combo, at 5 µM), -49%; in experiment [6] (at 0.5 µM), 0.72% (inactive); in [6] (cisplatin combo, at 5 µM), -18.8%; in [6] (setting [21]) it was -18.2%; in [6] (setting [22]), 17%. The inhibition is -28.3% in experiment [6] (single agent, at 5 µM); -2.86% in experiment [7] (BGB IC20 combo, at 0.005 µM); -6.26% in [7] (BGB IC40 combo, at 0.005 µM); -38.3% in experiment [7] (BGB IC40 combo, at 0.05 µM); -14.8% (inactive) in [7] (at 0.5 µM); -45.5% in [7] (cisplatin combo, at 0.05 µM). Also, the inhibition in [7] (cisplatin combo, at 0.5 µM) was -9.07%; in experiment [7] (cisplatin combo, at 5 µM), -15.3%; in experiment [7] (measured here: 5 uM single agent, at 5 µM) it was -2.67%; in [8] (at 0.5 µM) it was -9.81% (inactive); in experiment [8] (setting [20]) it was -17%; in [8] (setting [23]) it was -23.8%. The inhibition in [8] (measured here: combination with cisplatin, at 5 µM) was -29.7%; in experiment [9] (at 0.5 µM) it was 21.2% (inactive); in [9] (measured here: with BGB IC20, at 0.5 µM), 57.6%; in [9] (measured here: with BGB IC20, at 5 µM), 10.9%; in [9] (measured here: with cisplatin IC20, at 0.5 µM), -16.9%; in [9] (measured here: with cisplatin IC20, at 5 µM) it was 0.401%. Also, the inhibition is 1.76% in experiment [9] (single agent, at 5 µM); -23.9% (inactive) in [10] (at 0.5 µM); -12.9% in experiment [10] (measured here: combination with BGB at IC20, at 0.5 µM); -33.8% in experiment [10] (measured here: combination with cisplatin at IC20, at 0.5 µM); -9% (inactive) in experiment [11] (at 0.5 µM); -9.72% in experiment [11] (measured here: combo with BGB at IC20, at 0.5 µM). Besides, the inhibition in [11] (measured here: combo with cisplatin at IC20, at 0.5 µM) is -9.37%; in experiment [12] (at 0.5 µM), 4.04% (inactive); in [12] (measured here: inhibition with BGB combination, at 0.05 µM), -16.5%; in experiment [12] (measured here: inhibition with cisplatin combination, at 0.05 µM), -2.73%; in experiment [13] (at 0.5 µM), -12.4% (inactive); in [13] (measured here: BGB combination, at 0.5 µM), -4.35%. The inhibition in [13] (measured here: BGB combination, at 5 µM) was -17.6%; in experiment [13] (measured here: cisplatin combination, at 0.5 µM) it was -28%; in experiment [13] (measured here: cisplatin combination, at 5 µM), -26.4%; in experiment [14] (at 0.5 µM) it was 3.08% (inactive); in experiment [14] (cisplatin combination, at 0.5 µM), 2.67%; in [14] (cisplatin combination, at 5 µM), -33.2%. In addition, the inhibition in [14] (measured here: BGB IC40 combination 0.05 uM, at 0.05 µM) is 71.5%; in experiment [14] (single agent, at 5 µM), 2.9%; in [15] (at 0.5 µM) it was -10.8% (inactive); in experiment [15] (cisplatin combo, at 5 µM), -27%; in experiment [15] (measured here: BGB IC40 combination, at 0.05 µM) it was 4.05%; in experiment [15] (setting [23]) it was -15.1%. Besides, the inhibition was -7.25% in experiment [15] (single agent, at 5 µM); 5.77% (inactive) in experiment [16] (at 0.5 µM); -17.8% in [16] (setting [21]); 16.2% in experiment [16] (setting [22]); -4.81% in [16] (single agent, at 0.05 µM); -34.9% in experiment [16] (single agent, at 5 µM). Further, the fluorescence ratio (interference) in [3] is 1 (inactive). Besides, the call in experiment [4] was inactive.

In the case of `COC(=O)C1=C(C)NC(C)=C(C(=O)OCCN2CCN(C(c3ccccc3)c3ccccc3)CC2)C1c1cccc([N+](=O)[O-])c1` (centres undefined), the AC50 (commonly the concentration giving half of the maximal activity seen) in experiment [4] was 8.33 µM (active). Moreover, in experiment [17], the remaining NAD was 10 nM (inactive).

As for `C[C@]12CC[C@@H]3c4ccc(O)cc4C[C@@H](CCCCCCCCCS(=O)CCCC(F)(F)C(F)(F)F)[C@H]3[C@@H]1CC[C@@H]2O` (some centres undefined), the inhibition in experiment [2] is 0% (inactive). The fluorescence ratio (interference) in experiment [3] was 0.9 (inactive). Besides, in experiment [18], the call was inactive. Also, in experiment [19], the SSMD is 2.09, the cell count is 7000 and the plate-normalised HSF1 focus index is 1.13 (inactive). The remaining NAD in [17] is 10 nM (inactive).

Turning to `Cc1ccc(-c2ncc(Cl)cc2-c2ccc(S(C)(=O)=O)cc2)cn1`, the compound was classed as inactive in [4].

With `Cc1nc2c([nH]1)c(=O)n(C)c(=O)n2Cc1ccco1`, the period change in [1] was 0.08 h (inactive). Moreover, the inhibition in experiment [2] is -1% (inactive). Moreover, in [3], the fluorescence ratio (interference) was 1 (inactive).

In the case of `CCC(=O)c1ccc2c(c1)N(CCCN(C)C)c1ccccc1S2`, the period change in experiment [1] was -0.02 h (inactive). Also, the inhibition in experiment [2] was -4% (inactive). In addition, in experiment [3], the fluorescence ratio (interference) is 0.9 (inactive).

In the case of `CSc1ccc(C(=O)c2[nH]c(=O)[nH]c2C)cc1`, the period change in experiment [1] is 0.015 h (inactive). Besides, the inhibition in experiment [2] was 0% (inactive). Besides, the fluorescence ratio (interference) in [3] was 1.1 (inactive).

Take `NC(N)=NCCC[C@H](N)C(=O)O`: the period change in experiment [1] is -0.2 h (inactive). For the same compound, the inhibition in experiment [2] is -3% (inactive). The fluorescence ratio (interference) in [3] was 1 (inactive). Also, in experiment [17], the remaining NAD was 10 nM (inactive).

On to `N[C@@H](COP(=O)(O)O)C(=O)O`, for which the period change in [1] was 0.04 h (inactive). For the same compound, the inhibition in experiment [2] was -1% (inactive). Also, the fluorescence ratio (interference) in experiment [3] was 1 (inactive). Further, the remaining NAD in experiment [17] was 10 nM (inactive).

As for `N[C@@H](CC(=O)O)C(=O)O`, the period change in experiment [1] is 0.065 h (inactive). Also, the inhibition in [2] was 0% (inactive). The fluorescence ratio (interference) in [3] is 0.9 (inactive). For the same compound, in experiment [17], the remaining NAD is 10 nM (inactive).

Consider `O=C(O)CP(=O)(O)O`, for which the period change in [1] is 0.02 h (inactive). Moreover, the inhibition in experiment [2] was -3% (inactive). Besides, the fluorescence ratio (interference) in experiment [3] was 0.9 (inactive).

As for `CC(C)(C)c1ccc(C(=O)CCCN2CCC(OC(c3ccccc3)c3ccccc3)CC2)cc1`, the inhibition in experiment [2] was 3% (inactive). Moreover, the fluorescence ratio (interference) in experiment [3] is 1 (inactive).

In the case of `COC(=O)C1=C(C)NC(C)=C(C(=O)OC(C)(C)CN(C)CCC(c2ccccc2)c2ccccc2)C1c1cccc([N+](=O)[O-])c1` (centres undefined), the inhibition in experiment [2] was 3% (inactive). Moreover, in experiment [3], the fluorescence ratio (interference) was 1 (inactive).

Consider `O=C(O)CN(CCOCCOCCN(CC(=O)O)CC(=O)O)CC(=O)O`, for which the period change in experiment [1] was 0.1 h (inactive). Also, the inhibition in [2] was -1% (inactive). In addition, the fluorescence ratio (interference) in experiment [3] was 1 (inactive).
